Most compounds without a hit are left out; they make up all but 4.7% or so of the library.
PfHsp90 yeast 2: growth inhibition of PfHsp90-expressing yeast, primary screen, antimalarial PfHsp90 inhibitor project, S. cerevisiae, BacTiter-Glo luminescence, single point, set 2; AID 504621, 2011; hit rate 0.32% among 310,000; BacTiter-Glo ATP, 48 h; yeast lacking PDR1 and PDR3 efflux regulators; inhibition, % at 9.4 µM;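 active = every replicate shows inhibition above about 80%, whatever the replicate mean, limit read from the data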;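 note: 0% = DMSO neutral controls and 100% = 20 µM radicicol positive controls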
tim10-1 inh: growth inhibitors of tim10-1 mutant yeast, primary screen, luminescence, uHTS; S. cerevisiae tim10-1 ts strain growth, BacTiter-Glo, 24 h; inhibition, % at 20 µM; hit rate 2.2% among 330,000;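 active = inhibition of at least 40%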;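 note: mutant grown at 25 °C; 0% = DMSO wells with yeast and 100% = wells holding no yeast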
tim23-1 inh: growth inhibitors of tim23-1 mutant yeast, primary screen, luminescence, uHTS; AID 463212, 2010; hit rate 1.3% among 330,000; inhibition, % at 20 µM; S. cerevisiae tim23-1 growth, BacTiter-Glo luminescence, 24 h;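 active = growth inhibition of the mutant yeast at or above 50%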;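 note: temperature-sensitive mutant grown at 25 °C; plate controls were DMSO-treated mutant yeast for no effect and medium wells lacking yeast for full effect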
SKKanGAS inh: S. pyogenes SKKanGAS growth inhibitors in kanamycin, primary screen, streptokinase expression inhibitor project, SKKanGAS strain, BacTiter-Glo luminescence; 6 h; AID 1662, 2009; inhibition, % at 7.5 µM; hit rate 1.3% among 300,000;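 active = mean replicate score, as percent of positive control median, at least 50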;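 note: strain carries kanamycin resistance gene driven by streptokinase promoter and grows in 40 µg/ml kanamycin; loss of luminescence reflects streptokinase promoter inhibition or plain growth inhibition; 0% = median of DMSO wells and 100% = positive control at its reference dose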
EBI2 antag: EBI2 receptor antagonists, beta-arrestin recruitment, primary screen, cell-based, luminescence, 7a,25-OHC stimulation, uHTS | hit rate 0.81% among 360,000 | 7a,25-OHC stimulated | inhibition, % at 5 µM; in the data active = inhibition above about 38%;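 note: enzyme fragment complementation signal reports receptor beta-arrestin coupling in cells; 0% = agonist plus DMSO wells and 100% = wells without agonist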
Target sequence (P32249 whole entry, looked up, the tested form may be a part): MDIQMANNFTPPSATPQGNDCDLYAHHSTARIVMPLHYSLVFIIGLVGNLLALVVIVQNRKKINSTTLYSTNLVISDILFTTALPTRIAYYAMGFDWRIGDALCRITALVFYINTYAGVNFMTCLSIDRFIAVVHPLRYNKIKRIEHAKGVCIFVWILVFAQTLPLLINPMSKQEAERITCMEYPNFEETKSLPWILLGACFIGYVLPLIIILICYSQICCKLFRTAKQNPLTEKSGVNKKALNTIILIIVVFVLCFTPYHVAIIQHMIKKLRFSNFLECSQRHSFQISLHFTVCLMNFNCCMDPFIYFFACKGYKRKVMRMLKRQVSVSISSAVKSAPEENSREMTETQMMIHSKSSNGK
TIM10 inh: growth inhibitors of isogenic TIM10 control yeast, primary screen, counter-screen for tim10-1 yeast inhibitor project, luminescence, uHTS. inhibition, % at 10 µM. S. cerevisiae TIM10 strain growth, BacTiter-Glo luminescence, 24 h. AID 463195, 2010. hit rate 1.4% among 330,000;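 active = inhibition of 40% or more at the single tested concentration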;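 note: wild-type TIM10 isogenic control strain grown at permissive 25 °C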
tim10-1 confirm: growth inhibitors of tim10-1 mutant yeast, confirmation, single concentration, luminescence, S. cerevisiae. inhibition, % at 20 µM. shares compounds with tim10-1 inh. S. cerevisiae tim10-1 ts strain growth, BacTiter-Glo, 24 h. hit rate 56% among 7,400;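 active = inhibition of yeast growth at or above a set limit in either of two repeat tests at 20 µM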;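 note: tim10-1 mutant grown at permissive 25 °C to find synthetic lethal compounds; 0% = DMSO yeast wells and 100% = medium wells without yeast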
TIM10 conf: growth inhibitors of wild-type TIM10 yeast, confirmation, counter-screen for tim10-1 synthetic lethality project, single concentration, luminescence, S. cerevisiae | shares compounds with TIM10 inh | S. cerevisiae tim10 strain growth, BacTiter-Glo luminescence, 24 h | inhibition, % at 10 µM | hit rate 63% among 4,600;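 active = inhibition of yeast growth at or above a set limit in either of two replicates at 10 µM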;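 note: this counterscreen used the strain with wild-type TIM10; 0% = yeast with DMSO and 100% = medium wells lacking yeast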
tim23-1 conf: tim23-1 mutant yeast growth inhibitors, confirmation, luminescence, single concentration. hit rate 83% among 4,400. shares compounds with tim23-1 inh. inhibition, % at 20 µM. S. cerevisiae tim23-1 growth, BacTiter-Glo luminescence, 24 h. AID 463218, 2010;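 active = inhibition above about 39% in either of two replicate wells at 20 µM, limit read from the data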;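 note: temperature-sensitive tim23-1 mutant grown at 25 °C; 0% = DMSO wells with yeast and 100% = medium wells without yeast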
Active calls of the source: *.

COc1cc(/C=C/C(=O)c2ccccc2O)cc(OC)c1OC was read as PfHsp90 yeast 2 -12, tim10-1 inh 53*, tim23-1 inh 62*, SKKanGAS inh -6, EBI2 antag 25, TIM10 inh 37, tim10-1 confirm 43* and tim23-1 conf 55*.
For O=C(CS(=O)c1ccc(C(F)(F)F)cc1[N+](=O)[O-])Oc1ccc(Cl)cc1 (configuration not stated) the results were PfHsp90 yeast 2 -7, tim10-1 inh 47*, tim23-1 inh 70*, SKKanGAS inh -5, EBI2 antag 10, TIM10 inh 55*, tim10-1 confirm 47*, TIM10 conf 36* and tim23-1 conf 67*.
Cc1cc2c([nH]c3ccccc32)c2c1OC(C)(C)C=C2 was read as PfHsp90 yeast 2 18, tim10-1 inh 63*, tim23-1 inh 56*, SKKanGAS inh 39, EBI2 antag 2, TIM10 inh 23, tim10-1 confirm 49* and tim23-1 conf 70*.
Screening CCNc1nc(NC(C)(C)C)nc(SCC(N)=O)n1 returned PfHsp90 yeast 2 -8, tim10-1 inh -1, tim23-1 inh -4, SKKanGAS inh -3, EBI2 antag -17 and TIM10 inh 12.
For O=C(OCC(=O)N1CCCC1)c1c(Cl)cccc1Cl the results were PfHsp90 yeast 2 13, tim10-1 inh -8, tim23-1 inh 10, SKKanGAS inh 14, EBI2 antag -1 and TIM10 inh 7.
`COC(=O)c1c(NC(=O)c2cccc(S(=O)(=O)N3CCN(C)CC3)c2)sc(C)c1C` gave tim10-1 inh 57*, tim23-1 inh 55*, SKKanGAS inh -13, EBI2 antag 13, TIM10 inh 28, tim10-1 confirm 42* and tim23-1 conf 47*.
Screening COc1ccc(CCC(C)NC(=O)Cc2ccc(OC)c(OC)c2)c(OC)c1 (configuration not stated) returned PfHsp90 yeast 2 -5, tim10-1 inh 28, tim23-1 inh 18, SKKanGAS inh -7, EBI2 antag 7 and TIM10 inh -3.
For CSc1ccc(CN2CCC(Oc3ccc(C(=O)N4CCCC4)cc3)CC2)cc1 the results were PfHsp90 yeast 2 -19, tim10-1 inh 32, tim23-1 inh 1, SKKanGAS inh 0, EBI2 antag -4 and TIM10 inh -35.
CCOC(=O)C1=C(C)N=c2s/c(=C/c3ccc(OCC(=O)O)c(OC)c3)c(=O)n2C1c1ccc(Cl)cc1 (configuration not stated) was read as PfHsp90 yeast 2 -21, tim10-1 inh 56*, tim23-1 inh 50*, SKKanGAS inh 52*, EBI2 antag 6, TIM10 inh 31, tim10-1 confirm 46* and tim23-1 conf 53*.
Cn1cc(CC(=O)NCc2ccc(F)cc2)c2ccccc21 was read as PfHsp90 yeast 2 0, tim10-1 inh 23, tim23-1 inh 11, SKKanGAS inh -1, EBI2 antag 2 and TIM10 inh -18.
`CCCCN1CCC(COC(=O)c2cc(Cl)c(N)c3c2OCCO3)CC1` gave PfHsp90 yeast 2 9, tim10-1 inh -1, tim23-1 inh -18, EBI2 antag -4 and TIM10 inh 2.
Oc1ccccc1-c1cc(-c2cccc(F)c2)n[nH]1 was read as PfHsp90 yeast 2 6, tim10-1 inh 41*, tim23-1 inh 64*, SKKanGAS inh 2, EBI2 antag 23, TIM10 inh 23, tim10-1 confirm 19 and tim23-1 conf 52*.
CCOC(=O)C1=C(SCC)c2cc3c(n2C1=O)CCCC3 was read as PfHsp90 yeast 2 25, tim10-1 inh 65*, tim23-1 inh 59*, EBI2 antag 7, TIM10 inh 59*, tim10-1 confirm 48*, TIM10 conf -12 and tim23-1 conf 61*.
Screening O=[N+]([O-])c1ccc(Sc2ncccn2)c([N+](=O)[O-])c1 returned PfHsp90 yeast 2 -38, tim10-1 inh 42*, tim23-1 inh 53*, SKKanGAS inh -1, EBI2 antag -67, TIM10 inh 37, tim10-1 confirm 50* and tim23-1 conf 40*.
Screening CN1CCN(C(=O)c2cnc(Cc3c[nH]c4ccccc34)c(I)c2)CC1 returned EBI2 antag 2.
`O=C(O)CSc1ncnc2scc(-c3ccccc3)c12` gave PfHsp90 yeast 2 -2, tim10-1 inh 5, tim23-1 inh 10, SKKanGAS inh 2, EBI2 antag 9 and TIM10 inh 10.
CCC(Oc1ccccc1)C(=O)N1CCN(C(=O)C(CC)Oc2ccccc2)CC1 (configuration not stated) was read as PfHsp90 yeast 2 -5, tim10-1 inh -3, tim23-1 inh 8, SKKanGAS inh -1, EBI2 antag -6 and TIM10 inh -3.
For CCN(CC)c1nc(-c2ccccn2)nc(-c2ccccc2)c1C#N the results were PfHsp90 yeast 2 -73, tim10-1 inh 58*, tim23-1 inh 58*, SKKanGAS inh 37, EBI2 antag -18, TIM10 inh 60*, tim10-1 confirm 51*, TIM10 conf 65* and tim23-1 conf 53*.
`O=C(NCCc1ccccc1)C(=O)c1c(-c2ccccc2)cc2ccccn12` gave PfHsp90 yeast 2 -39, tim10-1 inh 51*, tim23-1 inh 53*, SKKanGAS inh -5, EBI2 antag -3, TIM10 inh 27, tim10-1 confirm 36* and tim23-1 conf 54*.

High-throughput results as filed in PubChem BioAssay.
